Experimental data published in publication PMC5869772, “Quantitative profiling of BATF family proteins/JUNB/IRF hetero-trimers using Spec-seq”.

biological target: T1, BATF;JUNB (human;human, UniProt Q16520;P17275 1-125;148-347, |); experiment: Spec-seq (EMSA and sequencing of bound and unbound bands); 100 nM BATFx-JUNB, 1 uM dsDNA library, 50 mM K acetate, 20 mM Tris-acetate, 10 mM Mg acetate, 100 ug/ml BSA, pH 7.9, 10% glycerol, 30 min on ice; native 9% PAGE at 4 C; low values mean tight binding; conditions: protein: recombinant;recombinant; tags: N-terminal mCherry-TEV, cleaved off;C-terminal 6His; copies: 1;1; dsDNA, one strand shown
T1 sequence 1: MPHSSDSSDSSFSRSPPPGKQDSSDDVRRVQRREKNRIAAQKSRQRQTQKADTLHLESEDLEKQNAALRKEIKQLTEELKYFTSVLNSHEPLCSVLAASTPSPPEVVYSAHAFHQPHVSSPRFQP
T1 sequence 2: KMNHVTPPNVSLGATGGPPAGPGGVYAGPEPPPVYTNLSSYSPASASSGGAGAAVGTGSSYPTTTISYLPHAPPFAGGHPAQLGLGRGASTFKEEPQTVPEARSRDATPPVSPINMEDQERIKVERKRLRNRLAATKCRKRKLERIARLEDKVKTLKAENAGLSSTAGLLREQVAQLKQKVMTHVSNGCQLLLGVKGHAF
Outline: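 The protein, at 100 nM, was incubated with 1 μM double-stranded degenerate DNA library for 30 min on ice in NEB Cutsmart buffer with 10% glycerol, then resolved by native 9% PAGE at 4 °C. Excised bound and unbound bands were PCR-barcoded and Illumina-sequenced, and each sequence's relative binding energy in kT is −ln of its bound/unbound read-count ratio.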

| Sequence | binding signal |
| --- | --- |
| GATAGTCTCATTTTCACCCCGTGAAAGGACGTCATTGTTCCATTACAGTATCTGT | -0.227 kT |
| GATAGTCTCATTTTCACCCCGTGAAAATGCGTCATTGTTCCATTACAGTATCTGT | -1.01 kT |
| GATAGTCTCATTTTCACCCCGTGAAATGACTCAATTGTTCCATTACAGTATCTGT | -0.531 kT |
| GATAGTCTCATTTTCACCCCGTGAAACCGAGTCATTGTTCCATTACAGTATCTGT | -0.617 kT |
| GATAGTCTCATTTTCACCCCGTGAAATGACGACATTGTTCCATTACAGTATCTGT | -0.298 kT |
| GATAGTCTCATTTTCACCCCGTGAAATGAGACAGTTGTTCCATTACAGTATCTGT | 0.654 kT |
| GATAGTCTCATTTTCACCCCGTGAAATGAGGTCATTGTTCCATTACAGTATCTGT | -0.348 kT |
| GATAGTCTCATTTTCACCCCGTGAAATTGCGTCATTGTTCCATTACAGTATCTGT | -0.89 kT |
| GATAGTCTCATTTTCACCCCGTGAAAGTGGGTCATTGTTCCATTACAGTATCTGT | 0.393 kT |
| GATAGTCTCATTTTCACCCCGTGAAAATGGGTCATTGTTCCATTACAGTATCTGT | -0.00523 kT |
| GATAGTCTCATTTTCACCCCGTGAAATGACTTAATTGTTCCATTACAGTATCTGT | -0.138 kT |
| GATAGTCTCATTTTCACCCCGTGAAACTTAGTCATTGTTCCATTACAGTATCTGT | -0.834 kT |
| GATAGTCTCATTTTCACCCCGTGAAACTAAGTCATTGTTCCATTACAGTATCTGT | -0.15 kT |
| GATAGTCTCATTTTCACCCCGTGAAATGACCCAATTGTTCCATTACAGTATCTGT | 0.427 kT |
| GATAGTCTCATTTTCACCCCGTGAAAGCGAGTCATTGTTCCATTACAGTATCTGT | -0.514 kT |
| GATAGTCTCATTTTCACCCCGTGAAATGACGGCATTGTTCCATTACAGTATCTGT | -0.148 kT |
| GATAGTCTCATTTTCACCCCGTGAAATCACTCATTTGTTCCATTACAGTATCTGT | -0.257 kT |

| Sequence | binding signal |
| --- | --- |
| GATAGTCTCATTTTCACCCCGTGAAAGGGAGTCATTGTTCCATTACAGTATCTGT | -0.148 kT |
| GATAGTCTCATTTTCACCCCGTGAAACTGCGTCATTGTTCCATTACAGTATCTGT | -0.647 kT |
| GATAGTCTCATTTTCACCCCGTGAAATGAGTCCTTTGTTCCATTACAGTATCTGT | 0.17 kT |
| GATAGTCTCATTTTCACCCCGTGAAATGGGTCATTTGTTCCATTACAGTATCTGT | 0.293 kT |
| GATAGTCTCATTTTCACCCCGTGAAATGACGTCTTTGTTCCATTACAGTATCTGT | -0.0562 kT |
| GATAGTCTCATTTTCACCCCGTGAAATGACTCCGTTGTTCCATTACAGTATCTGT | 0.0406 kT |
| GATAGTCTCATTTTCACCCCGTGAAATGAGACATTTGTTCCATTACAGTATCTGT | 0.216 kT |
| GATAGTCTCATTTTCACCCCGTGAAATGAGGCAGTTGTTCCATTACAGTATCTGT | 0.781 kT |
| GATAGTCTCATTTTCACCCCGTGAAATGACTAAGTTGTTCCATTACAGTATCTGT | -0.456 kT |
| GATAGTCTCATTTTCACCCCGTGAAACTGAGTCATTGTTCCATTACAGTATCTGT | -1.39 kT |
| GATAGTCTCATTTTCACCCCGTGAAATGACTCGTTTGTTCCATTACAGTATCTGT | -0.0971 kT |
| GATAGTCTCATTTTCACCCCGTGAAAGTCAGTCATTGTTCCATTACAGTATCTGT | -0.0489 kT |
| GATAGTCTCATTTTCACCCCGTGAAATGACTCGCTTGTTCCATTACAGTATCTGT | -0.141 kT |
| GATAGTCTCATTTTCACCCCGTGAAAAGGAGTCATTGTTCCATTACAGTATCTGT | -0.134 kT |
| GATAGTCTCATTTTCACCCCGTGAAATGAGTCACTTGTTCCATTACAGTATCTGT | -0.822 kT |
| GATAGTCTCATTTTCACCCCGTGAAATGAATCATTTGTTCCATTACAGTATCTGT | -0.738 kT |
